For assay [1], the target named is Mitogen-activated protein kinase 3 (Homo sapiens) (UniProt P27361). To be noted: at 1 µM.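 Also: values are mean percent inhibition of MAPK3.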
The target in assay [2] is SRSF protein kinase 3 (Homo sapiens) (UniProt Q9UPE1). Conditions: at 0.1 µM.
Assay [3] shares this target. Conditions: at 1 µM.
Assay [4] has as its target Mitogen-activated protein kinase 14 (Homo sapiens) (UniProt Q16539). Conditions: at 0.1 µM.
Assay [5] has the same target. To be noted: at 1 µM.
Assay [6] has as its target Mitogen-activated protein kinase 11 (Homo sapiens) (UniProt Q15759). To be noted: at 0.1 µM.
Assay [7] has the same target. To be noted: at 1 µM.
In assay [8] the target is T1, Mitogen-activated protein kinase 13 (Homo sapiens) (UniProt O15264).
T1 sequence (whole entry): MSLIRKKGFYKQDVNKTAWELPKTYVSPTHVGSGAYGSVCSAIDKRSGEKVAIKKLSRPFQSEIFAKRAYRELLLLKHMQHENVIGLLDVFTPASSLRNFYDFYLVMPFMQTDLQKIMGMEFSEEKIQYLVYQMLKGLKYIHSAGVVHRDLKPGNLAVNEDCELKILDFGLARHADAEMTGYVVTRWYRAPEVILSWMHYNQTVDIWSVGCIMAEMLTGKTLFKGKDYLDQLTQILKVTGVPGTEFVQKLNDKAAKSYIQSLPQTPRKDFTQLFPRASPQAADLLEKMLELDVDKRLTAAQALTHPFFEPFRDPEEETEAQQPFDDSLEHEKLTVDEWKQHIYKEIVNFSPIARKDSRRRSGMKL
Conditions: at 0.1 µM.

Assay [9] deals with T1, Mitogen-activated protein kinase 13 (Homo sapiens). To be noted: at 1 µM.
Assay [10] addresses T2, Mitogen-activated protein kinase 12 (Homo sapiens) (UniProt P53778).
T2 sequence (whole entry): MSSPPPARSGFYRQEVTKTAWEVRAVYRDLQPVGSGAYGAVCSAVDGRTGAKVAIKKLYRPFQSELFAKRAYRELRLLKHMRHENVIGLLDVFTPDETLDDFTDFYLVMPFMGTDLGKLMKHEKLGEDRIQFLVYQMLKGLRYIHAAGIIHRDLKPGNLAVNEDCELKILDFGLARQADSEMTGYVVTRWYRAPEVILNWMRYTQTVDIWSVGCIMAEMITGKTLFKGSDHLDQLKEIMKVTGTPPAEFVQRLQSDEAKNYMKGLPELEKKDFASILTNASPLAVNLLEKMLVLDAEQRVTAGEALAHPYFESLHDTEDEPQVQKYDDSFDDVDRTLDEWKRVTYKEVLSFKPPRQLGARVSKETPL
To be noted: at 0.1 µM.

Assay [11] concerns the target T2, Mitogen-activated protein kinase 12 (Homo sapiens). To be noted: at 1 µM.
Assay [12] has as its target SRSF protein kinase 1 (Homo sapiens) (UniProt Q96SB4). To be noted: at 0.1 µM.
Assay [13] shares this target. Conditions: at 1 µM.
In assay [14] the target is Phosphatidylinositol 4,5-bisphosphate 3-kinase catalytic subunit alpha isoform (Homo sapiens) (UniProt P42336). Conditions: at 0.1 µM.
Sequence of Phosphatidylinositol 4,5-bisphosphate 3-kinase catalytic subunit alpha isoform (Homo sapiens) (P42336 whole entry, canonical isoform): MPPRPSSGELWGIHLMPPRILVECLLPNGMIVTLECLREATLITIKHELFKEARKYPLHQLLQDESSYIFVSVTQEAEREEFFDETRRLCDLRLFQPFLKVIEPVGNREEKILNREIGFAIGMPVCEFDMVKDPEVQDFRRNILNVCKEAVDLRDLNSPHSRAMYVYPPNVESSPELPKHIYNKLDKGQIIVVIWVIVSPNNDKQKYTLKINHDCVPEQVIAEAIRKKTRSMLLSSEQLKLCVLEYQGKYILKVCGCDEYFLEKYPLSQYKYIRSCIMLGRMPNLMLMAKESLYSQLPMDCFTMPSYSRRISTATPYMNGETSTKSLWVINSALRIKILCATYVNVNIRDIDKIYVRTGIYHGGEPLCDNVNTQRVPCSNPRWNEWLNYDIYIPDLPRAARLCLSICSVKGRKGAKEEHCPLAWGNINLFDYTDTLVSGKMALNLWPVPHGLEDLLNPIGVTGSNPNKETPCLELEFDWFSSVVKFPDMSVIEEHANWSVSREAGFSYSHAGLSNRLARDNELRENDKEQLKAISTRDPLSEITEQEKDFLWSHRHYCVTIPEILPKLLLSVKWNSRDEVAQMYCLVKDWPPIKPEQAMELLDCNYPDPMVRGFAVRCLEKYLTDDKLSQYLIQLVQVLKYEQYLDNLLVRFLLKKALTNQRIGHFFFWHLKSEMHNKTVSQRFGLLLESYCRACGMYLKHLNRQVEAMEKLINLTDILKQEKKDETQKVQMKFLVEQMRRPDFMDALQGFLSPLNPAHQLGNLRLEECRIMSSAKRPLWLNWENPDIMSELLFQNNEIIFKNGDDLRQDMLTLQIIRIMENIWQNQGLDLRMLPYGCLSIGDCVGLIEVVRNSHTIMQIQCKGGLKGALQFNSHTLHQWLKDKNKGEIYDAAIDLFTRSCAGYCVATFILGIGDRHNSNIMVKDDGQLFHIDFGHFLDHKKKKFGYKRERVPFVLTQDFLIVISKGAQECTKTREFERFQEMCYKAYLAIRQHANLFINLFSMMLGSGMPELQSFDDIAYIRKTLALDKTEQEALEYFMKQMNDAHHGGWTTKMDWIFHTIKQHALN
For assay [15] the target is unchanged. To be noted: at 1 µM.
Assay [16] has as its target T3, Phosphatidylinositol 4,5-bisphosphate 3-kinase catalytic subunit delta isoform (Homo sapiens) (UniProt O00329).
T3 sequence (whole entry): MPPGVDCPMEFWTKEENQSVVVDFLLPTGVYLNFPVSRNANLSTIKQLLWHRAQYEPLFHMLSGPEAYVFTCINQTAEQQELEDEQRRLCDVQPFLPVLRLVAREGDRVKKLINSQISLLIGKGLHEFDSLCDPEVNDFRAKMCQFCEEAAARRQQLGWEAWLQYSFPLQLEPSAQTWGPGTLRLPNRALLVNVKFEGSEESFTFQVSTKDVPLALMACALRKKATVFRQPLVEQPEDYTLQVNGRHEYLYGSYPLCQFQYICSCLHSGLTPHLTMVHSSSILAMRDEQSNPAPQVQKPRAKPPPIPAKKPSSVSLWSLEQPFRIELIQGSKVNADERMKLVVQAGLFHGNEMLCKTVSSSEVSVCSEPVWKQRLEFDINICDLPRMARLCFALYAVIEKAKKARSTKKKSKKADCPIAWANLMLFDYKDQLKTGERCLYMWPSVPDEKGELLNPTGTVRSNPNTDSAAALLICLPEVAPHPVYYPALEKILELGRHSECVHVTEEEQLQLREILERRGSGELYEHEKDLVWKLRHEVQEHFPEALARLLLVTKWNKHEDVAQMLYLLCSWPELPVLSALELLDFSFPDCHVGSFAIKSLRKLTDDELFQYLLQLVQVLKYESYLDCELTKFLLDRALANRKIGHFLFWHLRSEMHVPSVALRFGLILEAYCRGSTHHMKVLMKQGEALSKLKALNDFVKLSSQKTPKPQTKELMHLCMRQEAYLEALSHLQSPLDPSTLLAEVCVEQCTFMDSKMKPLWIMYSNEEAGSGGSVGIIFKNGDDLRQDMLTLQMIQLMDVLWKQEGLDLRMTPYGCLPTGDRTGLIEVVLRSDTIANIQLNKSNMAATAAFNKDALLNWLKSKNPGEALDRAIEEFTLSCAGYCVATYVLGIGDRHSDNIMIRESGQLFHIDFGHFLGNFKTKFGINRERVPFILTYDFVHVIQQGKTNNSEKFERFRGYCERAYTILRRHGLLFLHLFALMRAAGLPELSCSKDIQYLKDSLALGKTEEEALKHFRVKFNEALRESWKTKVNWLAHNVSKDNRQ
Conditions: at 0.1 µM.

For assay [17], the target named is T3, Phosphatidylinositol 4,5-bisphosphate 3-kinase catalytic subunit delta isoform (Homo sapiens). To be noted: at 1 µM.
The target of assay [18] is Phosphatidylinositol 4-kinase beta (Homo sapiens) (UniProt Q9UBF8). Conditions: at 0.1 µM.
Sequence of Phosphatidylinositol 4-kinase beta (Homo sapiens) (Q9UBF8 2-816 limits assumed): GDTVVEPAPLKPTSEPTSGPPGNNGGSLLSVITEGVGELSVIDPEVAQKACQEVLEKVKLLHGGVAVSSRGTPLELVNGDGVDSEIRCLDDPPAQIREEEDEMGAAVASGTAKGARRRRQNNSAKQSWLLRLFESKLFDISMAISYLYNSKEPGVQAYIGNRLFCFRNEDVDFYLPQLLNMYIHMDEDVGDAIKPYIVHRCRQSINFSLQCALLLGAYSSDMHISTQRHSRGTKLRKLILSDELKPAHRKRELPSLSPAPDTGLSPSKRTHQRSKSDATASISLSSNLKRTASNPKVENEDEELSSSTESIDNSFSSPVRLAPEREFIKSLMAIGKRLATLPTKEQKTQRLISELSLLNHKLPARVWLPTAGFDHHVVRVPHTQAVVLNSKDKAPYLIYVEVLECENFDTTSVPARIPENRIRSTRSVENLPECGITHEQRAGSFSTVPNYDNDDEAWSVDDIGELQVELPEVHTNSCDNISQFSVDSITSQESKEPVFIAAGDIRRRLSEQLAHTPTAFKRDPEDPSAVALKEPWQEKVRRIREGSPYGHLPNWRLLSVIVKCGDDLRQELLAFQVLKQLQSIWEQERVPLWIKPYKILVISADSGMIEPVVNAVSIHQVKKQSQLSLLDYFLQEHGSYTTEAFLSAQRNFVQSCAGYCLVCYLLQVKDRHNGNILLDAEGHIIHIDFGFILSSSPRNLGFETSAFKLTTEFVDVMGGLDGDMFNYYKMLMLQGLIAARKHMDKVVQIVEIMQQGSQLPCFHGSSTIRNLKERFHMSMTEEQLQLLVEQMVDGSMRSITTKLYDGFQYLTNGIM
Assay [19] has the same target. To be noted: at 1 µM.
Assay [20] addresses Sphingosine kinase 1 (Homo sapiens) (UniProt Q9NYA1). To be noted: at 0.1 µM.

“And” between values parts separate entries of the source, which are not always exact repeats. Identical values can stand only once.

Sequence of SRSF protein kinase 1 (Homo sapiens) (Q96SB4 whole entry): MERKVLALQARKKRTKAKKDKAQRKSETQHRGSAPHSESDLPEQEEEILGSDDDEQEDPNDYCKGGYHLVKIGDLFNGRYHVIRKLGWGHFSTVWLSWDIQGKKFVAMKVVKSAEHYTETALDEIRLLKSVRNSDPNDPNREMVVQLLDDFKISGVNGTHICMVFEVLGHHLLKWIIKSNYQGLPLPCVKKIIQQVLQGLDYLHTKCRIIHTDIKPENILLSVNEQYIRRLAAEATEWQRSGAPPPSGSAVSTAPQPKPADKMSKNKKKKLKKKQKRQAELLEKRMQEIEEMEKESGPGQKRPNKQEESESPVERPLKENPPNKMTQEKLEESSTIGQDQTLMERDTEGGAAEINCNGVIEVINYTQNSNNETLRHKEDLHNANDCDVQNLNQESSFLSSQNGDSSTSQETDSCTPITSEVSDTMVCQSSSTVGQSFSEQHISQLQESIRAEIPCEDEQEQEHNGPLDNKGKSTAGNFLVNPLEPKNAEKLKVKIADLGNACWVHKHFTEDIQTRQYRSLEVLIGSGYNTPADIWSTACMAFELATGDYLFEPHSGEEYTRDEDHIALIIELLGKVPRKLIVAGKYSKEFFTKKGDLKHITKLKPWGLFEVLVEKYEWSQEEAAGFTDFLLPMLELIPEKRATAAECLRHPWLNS
Sequence of Mitogen-activated protein kinase 14 (Homo sapiens) (Q16539 whole entry): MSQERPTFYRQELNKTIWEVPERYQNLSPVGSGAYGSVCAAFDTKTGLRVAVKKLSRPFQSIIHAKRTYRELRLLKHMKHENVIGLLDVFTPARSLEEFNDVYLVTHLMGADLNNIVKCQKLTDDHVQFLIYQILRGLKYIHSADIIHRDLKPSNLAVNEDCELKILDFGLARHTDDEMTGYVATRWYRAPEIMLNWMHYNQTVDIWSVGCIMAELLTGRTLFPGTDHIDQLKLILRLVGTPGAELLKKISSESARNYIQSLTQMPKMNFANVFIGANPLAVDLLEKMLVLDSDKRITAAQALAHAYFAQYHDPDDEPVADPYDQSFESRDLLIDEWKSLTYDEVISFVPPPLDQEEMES
Sequence of SRSF protein kinase 3 (Homo sapiens) (Q9UPE1 whole entry): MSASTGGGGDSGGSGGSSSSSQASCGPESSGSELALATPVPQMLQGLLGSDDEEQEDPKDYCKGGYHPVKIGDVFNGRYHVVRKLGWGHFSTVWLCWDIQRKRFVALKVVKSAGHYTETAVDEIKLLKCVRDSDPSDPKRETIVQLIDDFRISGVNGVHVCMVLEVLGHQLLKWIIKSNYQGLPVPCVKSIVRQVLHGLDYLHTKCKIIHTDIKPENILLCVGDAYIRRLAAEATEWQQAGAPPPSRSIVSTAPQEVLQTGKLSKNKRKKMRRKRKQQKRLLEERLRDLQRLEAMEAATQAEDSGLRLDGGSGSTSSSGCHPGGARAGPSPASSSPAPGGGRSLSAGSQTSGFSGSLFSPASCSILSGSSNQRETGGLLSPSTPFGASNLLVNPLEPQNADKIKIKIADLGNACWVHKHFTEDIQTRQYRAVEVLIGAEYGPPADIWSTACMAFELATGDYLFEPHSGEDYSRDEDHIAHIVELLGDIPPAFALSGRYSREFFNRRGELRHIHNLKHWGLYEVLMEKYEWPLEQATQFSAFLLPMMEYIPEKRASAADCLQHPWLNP
Sequence of Mitogen-activated protein kinase 11 (Homo sapiens) (Q15759 whole entry): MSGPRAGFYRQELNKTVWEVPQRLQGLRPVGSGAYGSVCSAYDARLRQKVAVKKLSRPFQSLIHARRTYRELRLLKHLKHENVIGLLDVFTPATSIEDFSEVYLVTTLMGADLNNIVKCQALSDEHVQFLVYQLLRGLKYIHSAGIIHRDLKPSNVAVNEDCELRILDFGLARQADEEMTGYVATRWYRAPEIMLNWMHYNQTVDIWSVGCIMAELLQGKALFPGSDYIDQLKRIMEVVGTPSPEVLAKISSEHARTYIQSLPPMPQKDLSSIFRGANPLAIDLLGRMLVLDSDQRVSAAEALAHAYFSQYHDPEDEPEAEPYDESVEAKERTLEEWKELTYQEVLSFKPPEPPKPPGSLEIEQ
Sequence of Sphingosine kinase 1 (Homo sapiens) (Q9NYA1 whole entry): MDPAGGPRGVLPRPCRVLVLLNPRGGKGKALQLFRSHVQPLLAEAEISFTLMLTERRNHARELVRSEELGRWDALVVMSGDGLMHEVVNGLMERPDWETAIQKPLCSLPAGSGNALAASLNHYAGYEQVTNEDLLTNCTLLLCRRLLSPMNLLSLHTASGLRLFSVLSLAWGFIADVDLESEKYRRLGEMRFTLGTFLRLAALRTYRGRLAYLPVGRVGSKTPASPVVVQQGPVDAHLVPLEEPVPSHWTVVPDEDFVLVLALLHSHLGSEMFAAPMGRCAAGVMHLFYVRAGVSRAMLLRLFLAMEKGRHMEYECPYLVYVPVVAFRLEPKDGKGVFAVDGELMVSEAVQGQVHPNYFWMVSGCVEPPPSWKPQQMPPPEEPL
Sequence of Mitogen-activated protein kinase 3 (Homo sapiens) (P27361 whole entry): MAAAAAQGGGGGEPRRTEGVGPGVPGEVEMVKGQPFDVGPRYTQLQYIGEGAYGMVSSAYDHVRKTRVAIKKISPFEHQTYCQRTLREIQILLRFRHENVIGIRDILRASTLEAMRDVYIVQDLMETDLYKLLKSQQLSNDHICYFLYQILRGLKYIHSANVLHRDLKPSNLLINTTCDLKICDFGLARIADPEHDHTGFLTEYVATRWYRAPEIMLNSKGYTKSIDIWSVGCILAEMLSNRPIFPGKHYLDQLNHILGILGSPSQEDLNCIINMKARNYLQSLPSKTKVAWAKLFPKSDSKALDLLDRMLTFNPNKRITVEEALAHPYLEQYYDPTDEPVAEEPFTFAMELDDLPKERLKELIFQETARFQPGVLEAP

Regarding `COc1cc2c(cc1Nc1nc(Nc3cccc(F)c3C(N)=O)c3cc[nH]c3n1)N(C(=O)CN1CCN(C(C)C)CC1)CC2`, the inhibition – broadly, the change of the read-out against control, counted positive when it falls – worked out at 3.92% in [1]; 4.88% in assay [2]; 0.53% in assay [3]; 5.02% in assay [4]; 6.81% in assay [5]; 2.96% in [6]. Moreover, the inhibition was 3.23% in assay [7]; 0.14% in [8]; 2.89% in assay [9]; 1.49% in [10]; 2.81% in [11]; -3.13% in assay [12]. In addition, the inhibition in [13] is -1.66%; in assay [14], 0.54%; in assay [15], 0.15%; in assay [16] it was -1.97%; in assay [17], -0.26%; in assay [18] it was -0.22%. Also, the inhibition was 0.87% in [19] and 0.42% in assay [20].
Take `Nc1nonc1-c1nc2cnccc2n1C1CC1`: the inhibition in [1] was 4.99% and 3.59%; in assay [2], -0.3% and -0.76%; in assay [3] it was -1.03% and 0.65%; in [4], 9.91% and 3.52%; in assay [5], 9.15% and 7.62%; in [6], 3.95% and 1.62%. Further, the inhibition was 6.89% and 0.76% in assay [7]; 3.43% and 4.51% in assay [8]; 6.86% and 5.08% in [9]; 3.64% and 2.61% in assay [10]; 3.34% and 3.65% in assay [11]; -1.33% and -0.52% in assay [12]. The inhibition was -1.72% and -0.89% in [13]; 2.95% and 6.82% in assay [14]; 3.77% and 8% in [15]; 1.84% and 8.17% in assay [16]; 2.3% and 9.78% in [17]; 0.74% and 1.33% in assay [18]. Moreover, the inhibition in [19] was -6.41% and 0.29%; in assay [20] it was -1.72% and 0.56%.
As to `CC1=C(C(=O)Nc2ccc3[nH]nc(C)c3c2)C(c2ccc(C(F)(F)F)cc2)CC(=O)N1` (stereo not given), the inhibition was 19.7% in assay [1]; 1.18% in assay [2]; -0.95% in [3]; 1.31% in [4]; 5.28% in assay [5]; -0.15% in assay [6]. Besides, the inhibition in assay [7] was 0.38%; in assay [8] it was 1.19%; in assay [9], 6.03%; in assay [10], -4.7%; in [11], 2.82%; in [12] it was -1.2%. Further, the inhibition was -2.95% in assay [13]; 2.05% in assay [14]; 2.21% in [15]; 2.89% in [16]; 3.84% in assay [17]; 4.33% in [18]. Also, the inhibition in assay [19] was -1.82%; in [20] it was 0.96%.
For `c1cnn2ncc(-c3ccnc(NCCCN4CCOCC4)n3)c2c1`, the inhibition is 0.61% in assay [1]; -0.52% in [2]; -0.57% in [3]; 1.91% in assay [4]; 8.35% in assay [5]; 2.39% in assay [6]. For the same molecule, the inhibition in assay [7] was 4.06%; in assay [8], -1.15%; in assay [9] it was 4.03%; in assay [10] it was -0.08%; in assay [11] it was 3.02%; in assay [12], -1.76%. For the same molecule, the inhibition is -3.38% in assay [13]; 6.11% in assay [14]; 8.31% in assay [15]; 7.14% in assay [16]; 7.98% in assay [17]; 1.61% in [18]. In addition, the inhibition in assay [19] was 9.05%; in assay [20], -6.03%.
For `NS(=O)(=O)c1ccc(N/N=C2\C(=O)Nc3cccc(CCc4ccncc4)c32)cc1`, the inhibition in assay [1] is -1.26%; in assay [2] it was -1.55%; in assay [3] it was -0.36%; in assay [4], 1.13%; in assay [5] it was 0.21%; in [6] it was 1.91%. Besides, the inhibition is 3.6% in [7]; 0.17% in assay [8]; -0.27% in [9]; 0.4% in assay [10]; 0.75% in assay [11]; -0.62% in assay [12]. The inhibition in assay [13] was -1%; in assay [14] it was 0.59%; in assay [15], 1.55%; in assay [16], 0.97%; in assay [17] it was 3.61%; in assay [18], 2.1%. Besides, the inhibition worked out at 1.01% in [19] and 1.36% in [20].
With `COC(=O)Nc1nc2cc(Oc3ccc(NC(=O)Nc4ccccc4)cc3)ccc2[nH]1`, the inhibition in assay [1] was 4.97%; in assay [2], -2.65%; in assay [3] it was 1.09%; in assay [4] it was 1.53%; in assay [5] it was 6.62%; in assay [6] it was 3.05%. Further, the inhibition in [7] is 8.13%; in [8] it was -0.27%; in assay [9] it was 1.34%; in assay [10], 3.43%; in [11], 1.26%; in [12], -2.23%. The inhibition in assay [13] is -0.94%; in assay [14], 3.19%; in assay [15], 0%; in [16] it was 0.3%; in assay [17], 0.14%; in assay [18] it was 3.09%. The inhibition was 2.26% in assay [19] and -0.55% in [20].

The values are drawn from ChEMBL document CHEMBL1961873, “Compounds: GSK PKIS; Assays: Nanosyn kinase panel” (2012).
